Reference: paper PMC5540273 (PLoS ONE, 2017)

System: NEK2
Details: concentration: 1 μM, replicates: in singlicate; n = 1
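Also: KINOMEscan kinase panel screen.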

| SMILES | %Inh [%] |
| --- | --- |
| Cc1cccc(-c2nc(-c3ccc(S(C)(=O)=O)cc3)sc2-c2ccncc2)c1 | 0 |
| Nc1nc(-c2ccc3c(N)n[nH]c3c2)cc(N2CCCC2)n1 [GSK2227430] | 0 |
| NCC(NC(=O)c1cc(-c2cn[nH]c2)c(-c2ccnc3[nH]ccc23)s1)c1ccccc1.O=C(O)C(F)(F)F.O=C(O)C(F)(F)F (centres unmarked) [GSK1325775] | 43 |
| Cc1c(Cn2c(C)nn3c(=O)cc(N4CCOC(C)C4)nc23)cccc1C(F)(F)F (centres unmarked) [GSK2344444] | 3 |
| O=C(Nc1cccc(-c2nn3ncccc3c2-c2ccnc(Nc3cccc(C(F)(F)F)c3)n2)c1)c1c(F)cccc1F [GSK299495] | 0 |
| N#Cc1c(N2CCOCC2)sc(-c2ccn[nH]2)c1-c1ccc(Cl)cc1 | 0 |
| CCc1nc(-c2cccc(C)c2)c(-c2ccnc(NCc3ccccc3)c2)s1 | 0 |
| Nc1nccc(-c2c(-c3ccc(F)cc3)ncn2C2CCN(CC(F)(F)F)CC2)n1 [SB-236560] | 0 |
| CC(=O)Nc1ccc(COc2ccc(Nc3ccnc4cc(-c5ccccn5)ccc34)cc2)cc1.Cl [GW440148] | 8 |
| O=C(NCCCN1CCOCC1)c1cccc(Nc2nccc(Nc3ccc(Oc4ccccc4)cc3)n2)c1 [GW663929] | 6 |
| COc1cc2c(cc1OCCN1CCN(C)CC1)ncc1c3ccc(C#N)cc3[nH]c21 | 48 |
| COc1ccc(Nc2ncc(C#N)c(Nc3ccccc3C(N)=O)n2)cc1N1CCN(C)CC1.Cl [GSK1558669] | 99.6 |
| Cn1ccc2ncnc(Oc3ccc(NC(=O)Nc4ccncc4)c(Cl)c3)c21 | 0 |
| COc1cc2c(cc1OC[C@@H](O)CO)ncc1c3ccc(C#N)cc3[nH]c21 | 23 |
| Cc1cn2c(=O)cc(N3CCOCC3)nc2n1Cc1cccc(Cl)c1Cl [GSK2334006] | 14 |
| Cn1cc(-c2ccc3c(c2)CCN3C(=O)Cc2ccccc2Cl)c2c(N)ncnc21 [GSK2608885] | 79 |
| NS(=O)(=O)c1cccc(-c2ccc3nccc(-c4cccc(S(N)(=O)=O)c4)c3c2)c1 [GW867253] | 0 |
| Cl.Oc1cccc(Nc2ccnc3cc(-c4ccncc4)ccc23)c1 [GW494601] | 0 |

| SMILES | %Inh [%] |
| --- | --- |
| [2H]C([2H])(c1cccc(C(F)(F)F)c1C)n1ccn2c(=O)nc(N3CCOCC3)cc12 [GSK2336394] | 0 |
| Cl.Nc1ncnc2occ(-c3ccc(NC(=O)Nc4cc(C(F)(F)F)ccc4F)cc3)c12 [SB-707548] | 37 |
| O=C1NC(=O)C(N2CCc3ccccc32)=C1c1cccc(Cl)c1 [SB-408010] | 12 |
| C[C@@H](Oc1cc(-n2cnc3ccc(NC(=O)NC(C)(C)C)cc32)sc1C(N)=O)c1ccccc1Cl [GSK346294] | 5 |
| O=c1cc(N2CCOCC2)nc2n(Cc3cccc(Cl)c3Cl)c(C3CC3)nn12 [GSK2358994] | 7 |
| CSc1ccc(-c2cc3ncnc(SCC(=O)O)c3s2)cc1 | 0 |
| c1ccc(-c2n[nH]cc2-c2ccnc3ccccc23)nc1 [GW271431] | 2 |
| O=C(NCCNc1ccnc(Nc2ccc(F)cc2)n1)c1cc2ccccc2s1 [GSK1379874] | 0 |
| Fc1ccc(-c2ncn(CCCN3CCOCC3)c2-c2cccnc2)cc1 [SB-211743] | 0 |
| Cc1ccc(NC(=O)c2ccnc(N3CCN(C)CC3)c2)cc1-c1ccc(C(=O)NCC2CC2)cc1 [GW775604] | 0 |
| CN1c2ccc(CNc3ccc(F)cc3)cc2-c2c(cnn2C)S1(=O)=O | 0 |
| CNc1ncnc2[nH]ncc12 [SKF-18355] | 0 |
| COCCNC(=O)c1ccc(-c2cc(C(=O)NC3CC3)cc(F)c2C)cc1 [GW868318] | 0 |
| CCc1ccnc(/C=C/c2n[nH]c3cc(Sc4ccccc4C(=O)NC)ccc23)c1 | 0 |
| CC(C)Oc1ccc2c(-c3ccnc(Nc4ccc(N5CCN(C)CC5)cc4)n3)cnn2n1 [GW696155] | 93.3 |
| c1ccc(-c2cc(-c3c[nH]nc3-c3ccccn3)ccn2)cc1 [GW576604] | 0 |
| Fc1ccc(-c2ncn(CCCN3CCOCC3)c2-c2ccccn2)cc1 [SB-211742] | 7 |
